GPR151 ag – human GPR151 activation. Q8TDV0. PathHunter beta-arrestin GPR151 cells, luminescence. activation, % at 11.2 µM. actives 1% (n = 650,000); in the data active = activation above about 4.9%
FBW7 activator – human FBW7 E3 ligase activation, primary screen | Q969H0 | AlphaScreen FBW7–phospho-cyclin E peptide binding, activator screen | normalized activity (activation), % at 26.1 µM | actives 0.13% (n = 650,000) | AID 1259310; in the data active = normalized activity above about 1.9%;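 also: purified mutant Fbw7 with reduced substrate affinity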
MITF inh – human MITF inhibition, primary screen. O75030. AlphaScreen MITF homodimerization, bead proximity signal. inhibition, % at 2.6 µM. actives 0.91% (n = 650,000). AID 1259374; in the data active = inhibition above about 50%
Target sequence (O75030 whole entry, looked up): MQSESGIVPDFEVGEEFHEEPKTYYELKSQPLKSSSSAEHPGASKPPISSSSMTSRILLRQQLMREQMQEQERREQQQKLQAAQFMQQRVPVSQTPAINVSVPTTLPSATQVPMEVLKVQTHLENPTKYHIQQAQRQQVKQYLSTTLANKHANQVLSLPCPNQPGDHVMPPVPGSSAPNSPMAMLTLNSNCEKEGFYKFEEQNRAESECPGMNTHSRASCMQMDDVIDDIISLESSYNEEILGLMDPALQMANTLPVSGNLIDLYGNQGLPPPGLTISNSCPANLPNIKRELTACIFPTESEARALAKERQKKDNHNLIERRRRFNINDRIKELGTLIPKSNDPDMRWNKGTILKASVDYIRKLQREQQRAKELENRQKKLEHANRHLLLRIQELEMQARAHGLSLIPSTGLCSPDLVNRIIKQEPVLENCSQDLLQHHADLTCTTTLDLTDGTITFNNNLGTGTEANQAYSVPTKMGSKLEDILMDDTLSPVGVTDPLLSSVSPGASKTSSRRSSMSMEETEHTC
TEAD-YAP inh – TEAD-YAP interaction inhibition. HEK-TIYL cells, TEAD-Gal4/YAP UAS-luciferase luminescence. inhibition, % at 9.12 µM. actives 1.4% (n = 640,000). AID 1259422; in the data active = inhibition above about 32%
MITF inh conf – human MITF inhibition, confirmation; shares compounds with MITF inh; AlphaScreen MITF homodimerization, biotin/His-MITF beads; inhibition, % at 2.6 µM; actives 16% (n = 4,700);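 active = inhibition above a cutoff derived from the DMSO control wells, cut at about 28% in these data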;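 also: inhibitors lower the bead chemiluminescence by keeping MITF from dimerizing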
AS interf DR – optically interferes with AlphaScreen signal in dose response; shares compounds with MITF inh; AlphaScreen optical interference counterscreen, cell-free; IC50, µM; actives 6% (n = 480); AID 1259373; call rule not given here
AlphaScreen intf2 – counter-screen: compounds optically interfering with AlphaScreen; shares compounds with MITF inh; LysRS AlphaScreen counterscreen, signal interference, triplicate; inhibition, % at 2.6 µM; actives 7.6% (n = 4,700); AID 1259376;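 active = inhibition above a cutoff derived from the DMSO control wells, cut at about 30% in these data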
Each line names hits and unclear results; the compound was inactive in the other large screens (follow-up assays come after a bar, where shown); ! = not active in a repeat. In the library only some 3.5% were active in any assay of this set; here they are far more common.

CC(=O)Nc1ccc(Nc2nc(Nc3ccc(N4CCOCC4)cc3)ncc2C)cc1	none
O=C(Nc1ncc(Cc2cccc([N+](=O)[O-])c2)s1)c1sc2ccccc2c1Cl	none
CCc1ccc(S(=O)(=O)Nc2ccc(I)cc2)cc1	none
O=C(NCc1ccco1)c1cc([N+](=O)[O-])ccc1N1CCCCC1	none
CC1CCC(N2CCN(Cc3cccc(F)c3)CC2)CC1 (stereo not given)	MITF inh 53.7 | MITF inh conf inactive | AlphaScreen intf2 inactive
CCc1nc2sc3c(c2c2nnc(SCC(=O)NNC(C)=O)n12)CCC(C)C3 (stereo not given)	none
CC(C)Nc1nc(-c2ccc(Cl)cc2)c(S(C)(=O)=O)cc1C#N	MITF inh 58 | MITF inh conf inactive | AlphaScreen intf2 inactive
CC(C)/C=C1/CCCCC1OC1CCCCO1 (stereo not given)	none
CS(=O)(=O)c1cccc(-c2noc(C3CCN(Cc4ccc(Cl)s4)CC3)n2)c1	none
CCN1CCN(CCCOc2ccccc2[N+](=O)[O-])CC1	MITF inh 74 | MITF inh conf inactive | AlphaScreen intf2 inactive
NCCNC(CC(=O)Nc1cccc(Cl)c1Cl)C(=O)O (stereo not given)	MITF inh 85 | MITF inh conf inactive | AlphaScreen intf2 33
c1ccc(N2CCCC2=Nc2ccncc2)cc1	MITF inh 68 | MITF inh conf inactive | AlphaScreen intf2 inactive
Cc1cccc(NC(=O)CN2CCC(c3nc4ccccc4[nH]3)CC2)c1	none
CCOC(=O)c1c(NC(N)=S)sc2c1CCCC2	none
COc1ccc(OC)c(CN2CCCC(C(=O)N3CCCCCC3)C2)c1 (stereo not given)	MITF inh 93 | MITF inh conf inactive | AlphaScreen intf2 inactive
CC(C)Sc1ccc(-c2ccccc2C=O)cn1	MITF inh 113.7 | MITF inh conf inactive | AlphaScreen intf2 inactive
COc1ccc(C2(O)CSC3=C(C#N)C(c4cccc(Cl)c4)CC(=O)N32)cc1OC (stereo not given)	none
Cc1ccc(Nc2nc(NCc3ccccc3)c3ccccc3n2)cc1	TEAD-YAP inh 36
CC(C)(C)NC(=O)C(c1ccccc1)N(C(=O)CNC(=O)c1cccs1)C1CCCC1 (stereo not given)	none
O=C(c1ccccc1)N1CCC(N2CCN(c3ccccc3)CC2)CC1	MITF inh 79 | MITF inh conf inactive | AlphaScreen intf2 inactive
O=C(CC(NCc1ccccc1)C(=O)O)Nc1cccc(C(F)(F)F)c1 (stereo not given)	MITF inh 89 | MITF inh conf inactive | AlphaScreen intf2 inactive
CN(c1ccccc1)S(=O)(=O)c1ccc(C(=O)Nc2ccc(-c3nc4ccccc4[nH]3)cc2)cc1	none
O=C(Nc1ccc(Br)cc1)Nc1cccc(Cl)c1	MITF inh 57 | MITF inh conf inactive | AlphaScreen intf2 inactive
Cc1cc(C)nc(Nc2ccc(C)c([N+](=O)[O-])c2)n1	none
CNc1nc(-c2ccc(F)cc2)cs1	none
COc1ccc(C(=O)Nc2ccccc2)cc1S(=O)(=O)Nc1cc(C)on1	MITF inh 69 | MITF inh conf inactive | AlphaScreen intf2 inactive
Oc1ccc(CNc2ccccc2Cl)c2cccnc12	MITF inh 68 | MITF inh conf 51 | AlphaScreen intf2 92
O=c1c2c(-c3ccccc3)csc2ncn1Cc1ccccc1	none
CC(=O)N1CCc2cc(S(=O)(=O)C(C)CC(=O)Nc3ccc(C)c(C)c3)ccc21 (stereo not given)	none
COc1ccc(S(=O)(=O)N2CCCCC2)cc1NC(=O)c1cc(C)nc2ccccc12	none
O=C(Oc1cccc2cccnc12)c1ccc(F)cc1	none
Cc1ccc(C(=O)Nc2c3c(nn2-c2ccccc2C)CSC3)cc1	MITF inh 71 | MITF inh conf inactive | AlphaScreen intf2 inactive
O=C(CCC1CCCC1)N1CCC(N2CCN(c3ccccc3)CC2)CC1	MITF inh 55 | MITF inh conf inactive | AlphaScreen intf2 inactive
O=C(NCCCNCCCNC(=O)c1ccc(/C=N/O)nc1)c1ccc(/C=N/O)nc1	MITF inh 69 | MITF inh conf 49 | AlphaScreen intf2 100
Cn1c(=O)c2c(nc3n2CCCN3Cc2ccco2)n(C)c1=O	none
CCOc1ccccc1CN1CCC(C(=O)NCCN2CCOCC2)CC1	MITF inh 52 | MITF inh conf inactive | AlphaScreen intf2 inactive
CCc1cc(=O)oc2cc(OC)c(Cl)cc12	MITF inh 88 | MITF inh conf inactive | AlphaScreen intf2 inactive
Cc1ccc(C)c(OCCOCCN2CC(C)OC(C)C2)c1C (stereo not given)	MITF inh 52.0 | MITF inh conf inactive | AlphaScreen intf2 inactive
CC(NCC(O)CO)c1ccc(-n2ccnc2)cc1 (stereo not given)	MITF inh 81 | MITF inh conf inactive | AlphaScreen intf2 inactive
COc1ccc(S(=O)(=O)Nc2cccc(SC)c2)cc1Br	none
CC(C)(C)c1nnc(NC(=O)CN2C(=O)C3C4C=CC(C4)C3C2=O)s1 (stereo not given)	MITF inh 68 | MITF inh conf inactive | AlphaScreen intf2 inactive
COc1ccc(CN2CCN(Cc3ccc(C(F)(F)F)cc3)CC2)cc1	MITF inh 86 | MITF inh conf inactive | AlphaScreen intf2 inactive
CN(C)CCCN1C(=O)C(=O)/C(=C(\O)c2ccccc2)C1c1cccc(Br)c1 (stereo not given)	none
CN1CCN(CC(=O)Nc2sc3c(c2C(N)=O)CCCC3)CC1	MITF inh 72.1 | MITF inh conf inactive | AlphaScreen intf2 inactive
CCN(C(=O)c1ccccn1)c1nc2c(s1)CCc1oc(C)cc1-2	MITF inh 77.2 | MITF inh conf 36.8 | AlphaScreen intf2 77.3
CCOC(=O)N1CCN(S(=O)(=O)c2ccc(C(=O)Nc3ccc4nc(C)sc4c3)cc2)CC1	none
COc1ccc(OCC(O)CNCCCN(C)C)c(C(C)(C)C)c1 (stereo not given)	MITF inh 68 | MITF inh conf inactive | AlphaScreen intf2 inactive
Cc1cc(C)nc(Nc2ccc([N+](=O)[O-])cc2)n1	MITF inh 69 | MITF inh conf inactive | AlphaScreen intf2 inactive
COC(=O)c1ccc(N(C=O)C(=S)SC)cc1	none
CCCCn1c(SCC(=O)Nc2ccccc2OC)nc2ccsc2c1=O	MITF inh 58 | MITF inh conf inactive | AlphaScreen intf2 inactive
O=C(NC1CCN(C(=O)CN2CCOCC2)CC1)c1ccccc1F	MITF inh 69 | MITF inh conf inactive | AlphaScreen intf2 inactive
Fc1ccccc1CN1CCN(Cc2cccc(Oc3ccccc3)c2)CC1	MITF inh 71.8 | MITF inh conf inactive | AlphaScreen intf2 inactive
COc1cc(/C=N/NC(=O)c2ccccn2)ccc1OC(C)=O	none
COc1ccc(C(=O)OCCCC(=O)c2ccc(F)cc2)c(OC)c1	none
O=C1N[C@H](Cc2ccccc2)C(=O)N2CCN(C(=O)NC3CCCCC3)C[C@H]12	MITF inh 74 | MITF inh conf 71 | AS interf DR inactive | AlphaScreen intf2 inactive
Cc1ccc(-n2ncc3c(NCCCn4ccnc4)ncnc32)cc1C	none
O=C(CN(C(=O)CCC(=O)Nc1nccs1)C1CCCCC1)NCc1ccco1	none
O=C(NC(=S)N1CCN(c2ccc([N+](=O)[O-])cc2)CC1)c1cccs1	none
C=CCc1cc(/C=C2/SC(=O)N(CC)C2=O)cc(OCC)c1O	none

Assay outcomes (PubChem BioAssay)
